This is a sample that favours compounds with a hit; in the whole collection about 10% have one here.
JMJD2A Tudor: blocks the human JMJD2A Tudor domain | Potency, µM (top dose mostly 114 µM), without a hit: top-dose activity change, negative = inhibition, most hits filed as inhibitors | 4.4% of 390,000 active | AlphaScreen JMJD2A-Tudor / H3K4me3 peptide binding | O75164 | AID 504339; further: on the % scale 0 is the no-effect control and ±100 the full control effect; nearly all actives have a fitted effect of over 50% in size
BAZ2B inh: blocks human BAZ2B. AlphaScreen BAZ2B-H3K14Ac peptide displacement. Potency, µM (titrated, usually from 114 µM), for inactives: top-dose activity change, negative = inhibition, actives largely listed as inhibitors. 4.4% of 360,000 active. AID 504333; further: on the % scale 0 is the no-effect control and ±100 the full control effect; nearly all actives have a fitted effect of over 60% in size
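BAZ2B (50 nM) with biotin-H3(5-23)K14Ac peptide (50 nM) in PBS pH 7.4, 0.01% Tween-20, preformed 30 min, then compound 30 min at room temperature; top concentration 110uM. AlphaScreen streptavidin donor/nickel chelate acceptor beads (10 ug/mL final), 20 min dark, signal read.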
GLS inh: blocks human kidney-isoform glutaminase activity; O94925; GLS enzymatic activity, qHTS titration; Potency, µM (series often up to 45.5 µM), for inactives: top-dose activity change, negative = inhibition, hits mostly inhibitors; 0.21% of 410,000 active; AID 624170; further: on the % scale 0 is the no-effect control and ±100 the full control effect
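Read-out is an Amplex red fluorescence increase coupled through glutamate oxidase and HRP, measured before and after 30 min room-temperature incubation. hKGA is in 45 mM KH2PO4 (pH 8.2) with 0.02% Tween-20; glutamine added as 1mM solution.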
HP1b chromo inh: blocks HP1-beta chromodomain binding to methylated histone tails; Potency, µM (top dose mostly 114 µM), for the others: at the highest dose activity change, negative = inhibition, hits mostly inhibitors; AID 540317; AlphaScreen HP1-beta / biotin-H3K9me3 peptide binding; P83916; 0.56% of 390,000 active; further: nearly all actives have a fitted effect of over 70% in size
Target sequence (P83916 whole entry, looked up): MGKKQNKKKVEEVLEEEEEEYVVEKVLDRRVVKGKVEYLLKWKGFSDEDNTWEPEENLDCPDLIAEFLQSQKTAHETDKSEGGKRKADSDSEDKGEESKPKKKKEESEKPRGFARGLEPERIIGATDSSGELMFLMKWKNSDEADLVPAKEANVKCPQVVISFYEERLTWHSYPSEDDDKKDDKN
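HP1-beta protein (50 nM final) preincubated 30 min at room temperature with biotinylated H3(1-18)K9me3 peptide (50 nM) in PBS pH 7.4, 0.01% Tween-20, then compound added for 30 min. AlphaScreen streptavidin donor/nickel chelate acceptor beads (10 ug/mL final), 30 min dark, luminescence read.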
G9a inh: G9a (human) methyltransferase inhibition. AID 504332. G9a H3K9 monomethylation, AlphaScreen, 2 h. Q96KQ7. Potency, µM (highest dose often 102 µM), without a hit: top-dose activity, negative = inhibition, usual class: inhibitors. 8.8% of 350,000 active; further: on the % scale 0 is the no-effect control and ±100 the full control effect; nearly all actives have a fitted effect of over 75% in size
Target sequence (Q96KQ7 913-1193 limits assumed): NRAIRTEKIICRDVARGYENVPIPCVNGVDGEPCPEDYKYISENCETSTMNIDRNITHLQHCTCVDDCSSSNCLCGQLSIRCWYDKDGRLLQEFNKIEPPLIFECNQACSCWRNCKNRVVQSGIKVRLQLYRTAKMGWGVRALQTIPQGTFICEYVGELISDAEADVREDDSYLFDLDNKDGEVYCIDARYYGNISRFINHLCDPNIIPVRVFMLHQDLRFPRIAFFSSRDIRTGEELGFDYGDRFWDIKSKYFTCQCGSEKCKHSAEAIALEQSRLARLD
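Signal arises when biotinylated H3K9 peptide, once monomethylated, bridges streptavidin donor and antibody-captured acceptor beads. Enzyme at 20 nM was preincubated 15 min with test compounds; peptide 500 nM and SAM 20 uM then reacted for 2 h.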
Active calls of the source: *; ? = inconclusive; / = no result given; ! = not confirmed by another sample; [ ] = remark or other dose. The call rests on the fitted dose curve; in most records, active means well fitted curve in the direction sought with a large enough effect; inconclusive means small, poorly fitted or top-dose-only effect, or another doubt; inactive means no such curve, though single readings can be large; an effect the other way counts as inactive or inconclusive. Potency means the concentration at half of the fitted maximal effect.

SMILES | JMJD2A Tudor | BAZ2B inh | GLS inh | HP1b chromo inh | G9a inh
COc1ccc(C)cc1NC(=O)N(Cc1ccc2c(c1)OCO2)C1CCN(Cc2ccccc2)CC1 | ? | ? | -15% | 3% | ?
COc1ccc(C2c3c(nc(C)[nH]c3=O)Oc3c2c(=O)oc2ccccc32)cc1 (centres undefined) | -10% | -14% | 8% | 34% | -1%
NC1=C(Br)C(=O)c2ccccc2C1=O | -35% | ? | 24% | -10% | 50µM*
C[N+]1=C2CCCCCN2C(O)(c2ccccc2)C1 (centres undefined) | 45µM* | -2% | -7% | 11% | 32µM*
Cc1ccsc1/C=C1\C(=O)NC(=S)N(C)C1=O | 89µM* | ? | 25% | 6% | 7.9µM*
COC1C(O)C(OC2CC[C@]3(C=O)C4C(OC(C)=O)C[C@@]5(C)C(C6=CC(=O)OC6)CC[C@]5(O)C4CC[C@]3(O)C2)OC(C)C1OC(C)=O (some centres undefined) | / | / | / | / | -28%[2.33 µM]
CSCCC(c1nnnn1C1CCCC1)N1CCC(n2c(=O)[nH]c3ccccc32)CC1 (centres undefined) | / | / | 2% | / | /
CSc1ncc(/C=C2/C(=O)NC(=O)N(C)C2=O)cn1 | -9% | -28% | 13% | -19% | /
CCc1n[nH]c(=S)n1/N=C/c1c(C)nn(-c2ccccc2)c1Cl | ? | -4% | 20% | 35% | 1.8µM*
CCC(=NCCN1CCOCC1)c1c(O)n(C2CCCCC2)c(=O)[nH]c1=O | 2% | -5% | 0% | 38% | 35µM*
O=C1C(c2ccccc2)=C(N2CC2)c2ccccc21 | 45µM* | 35µM* | 5% | 20µM* | 40µM*
C=CC[N+]1(C)CCC23c4c5ccc(O)c4O[C@H]2C(=O)CC[C@@]3(O)C1C5 (some centres undefined) | / | / | 71% | / | 31%[59 µM]
COc1cc(Br)c(CNCCc2ccc3c(c2)OCO3)cc1OC | 25µM* | ? | 0% | ? | 8.9µM*
COc1cc2c(cc1OC)-c1c(OC)c(OC)cc3c1[C@H](C2)N(C)CC3 | ? | -36% | 11% | 21% | ?
CCOc1ccccc1CN(CCc1ccc2c(c1)OCO2)Cc1ccc(CC)cc1 | 5µM* | 40µM* | -16% | ? | ?
COc1ccc(N2C(=O)NC(=O)/C(=C/c3cccc(OC(=O)c4cccs4)c3)C2=O)cc1Cl | -13% | 79µM* | 9% | 2% | 10µM*
Cc1ccccc1NC1(C#N)CCCCC1 | -5% | -12% | 5% | 52% | -4%
CCOc1ccc(Cl)cc1CNCCc1ccc(F)cc1 | 0% | -18% | -1% | 43% | -5%
Cc1cc(Oc2cc(NN3CCCCC3)c([N+](=O)[O-])cc2[N+](=O)[O-])ccc1[N+](=O)[O-] | 18µM* | 50µM* | 13% | -20% | 7.1µM*
CN1CCC(N(C)c2ncnc3ccc(Br)cc23)CC1 | -9% | 7% | 7% | 26% | -45%[59 µM]
COC(=O)c1ccccc1-n1c(C)nc2ccccc2c1=O | 12% | 2% | 2% | 50% | 27%[59 µM]
COCCN1C(=O)/C(=C/c2c(OC)cc(OC)cc2OC)C(=O)N(c2ccccc2)C1=O | -2%[11.4 µM] | 0% | -25% | 8% | 22%[59 µM]
CC(=O)N[C@@H]1CCSC1=O | / | / | 0%[20 µM] | / | 6%[21.5 µM]
CN(C(=O)Oc1cccc2cccnc12)c1ccccc1 | -13% | 40% | 1% | 27% | ?
COc1ccc(C(=O)NC(=S)N2C[C@H]3C[C@H](C2)c2cccc(=O)n2C3)cc1 | -22% | -7% | 26% | 15% | 25µM*
SMILES | JMJD2A Tudor | BAZ2B inh | GLS inh | HP1b chromo inh | G9a inh
CCOc1ccc(C=C2C(=O)NC(=S)NC2=O)cc1OCC | ? | / | 69% | -3% | /
CN1CCCCC1c1ccc(-c2cccnc2)nc1 (centres undefined) | -18% | ? | 4% | 32% | -118%[59 µM]
Cc1nc(-c2ccc(-c3ccc(C(=O)N4CCc5cc6c(cc54)C4(CCN(C)CC4)CO6)cc3)c(C)c2)no1 | / | / | / | / | -14%[12.7 µM]
Cc1cccc(-n2c(O)c(C=NCCN3CCNCC3)c(=O)[nH]c2=S)c1 | -6% | -25% | -12% | 34% | -36%
COCCCNC(=O)c1c(NC(=O)c2ccco2)n(Cc2ccccc2)c2nc3ccccc3nc12 | ? | 1% | -9% | ? | ?
O=C(O)C1Cc2ccccc2N2CCCC12 (centres undefined) | -19% | -24% | 4% | 83% | 40µM*
O=C(Nc1ccc(Br)cc1C(=O)O)c1ccc2c(c1)C(=O)N(Cc1ccccc1)C2=O | 50µM* | ? | 3% | -26% | 7%
Cc1[nH]ccc2c1[nH]c1cc(=O)ccc12 | -9% | -12% | -7% | 6% | 50µM*
O=C1NC(=O)N(c2ccccc2F)C(=O)/C1=C/c1ccc(Oc2ccc([N+](=O)[O-])cn2)cc1 | ? | 56µM* | ? | -3% | 20µM*
CC(=O)c1ccc(NC2CC(O)C(O)CO2)cc1 (centres undefined) | -24%[57.1 µM] | 1% | -1% | ? | ?
CCN(C[C@H]1N[C@@](C)(C(=O)OC)[C@H]2C(=O)N(Cc3ccccc3)C(=O)[C@@H]12)S(=O)(=O)c1ccc(C(C)(C)C)cc1 | ? | / | -7% | 13% | /
COc1cc(/C=C/[N+](=O)[O-])ccc1OC(=O)c1cccnc1 | -23% | -32% | 57% | 16% | 3.5µM*
COc1cccc(CNCCc2cccc(F)c2)c1OC | 28µM* | 79µM* | -1% | ? | -9%[0.501 µM]
NC(N)=NC(=O)c1nc(Cl)c(N)nc1N | -3% | 6% | -5% | 46% | 34µM*!
COc1ccc(NC(c2ccccc2)P(=O)(Oc2ccccc2)Oc2ccccc2)cc1 (centres undefined) | ? | 25µM* | -7% | 2% | 25µM*
Clc1ccccc1NC1=NCCCS1 | 8% | -14% | 1% | 19%[57 µM] | 18%
C=C(C)[C@H]1CN[C@H](C(=O)O)[C@H]1CC(=O)O | 40µM* | / | 0% | ? | 9%[12.7 µM]
Cc1nn(CCc2n[nH]c(=S)n2-c2cccc(Cl)c2)c(C)c1[N+](=O)[O-] | 45µM* | 2% | 13% | 21% | 1.1µM*
CCCc1cnc2c(c1SCC(=O)Nc1ccc([N+](=O)[O-])cc1)c(=O)n(C)c(=O)n2C | -24% | -16% | -15% | -5% | 13µM*
O=C(Nc1nnc(-c2ccco2)o1)c1cccc2ccccc12 | ? | ? | 0% | 32% | 9%
CN(C)CCN(C(=O)c1cc(Cl)sc1Cl)c1nc2ccc(F)cc2s1 | ? | ? | 11% | -14% | 11µM*
COC(=O)CCCCCCCCC(O)C[N+]1(C)CCOCC1 (centres undefined) | 5% | -15% | 0% | 3% | ?
C[C@]12CCC(=O)C=C1CCC1C2CC[C@@]2(C)C1CC[C@]2(C)O (some centres undefined) | -17% | / | 0% | 8%[57 µM] | /
c1ccc2c(CCNC3CCCCC3)c[nH]c2c1 | 32µM* | ? | 0% | 79µM* | 13µM*
COc1cc(/C=N/n2cnnc2)ccc1OC(=O)N(C)C | -31% | -18% | 4% | 15% | 5%[12.7 µM]
CCOC(=O)c1ccc2c(c1)n(Cc1ccccc1)c(C)[n+]2CC | -8% | -4% | -4% | 48% | 16%

Compound activity from PubChem.
